Compound activity from PubChem.
Hits are enriched below; roughly 3.6% of the tested compounds scored in any of these assays.
TSG101-PTAP inh – qHTS Validation Assay for Inhibitors of HIV-1 Budding by Blocking the Interaction of PTAP/TSG101: Sytravon Library Screen; Fluorescence polarization, FITC-PTAP peptide/Tsg101, 20 min; Potency, µM (titrated, usually from 115 µM), usual class: inhibitors; 44,000 tested, under 10 active; Tumor susceptibility gene 101 protein (Homo sapiens), Q99816; also: potency is read from the fitted curve at half-maximal effect; 0% is about no effect
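FITC-labeled PTAP peptide (50 nM final) binding to Tsg101 binding domain (10 uM final) read by fluorescence polarization after 20 min at r.t. in HEPES pH 7.5 buffer. Actives by CRC class, <25 µM.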
DRV1 agonist – qHTS for Agonists of Human Resolvin D1 Receptor DRV1. Probable G-protein coupled receptor 32 (Homo sapiens), O75388. 48,000 tested, 2.5% active. CHO-K1 GPR32 beta-arrestin PathHunter luminescence, 90 min; zero percent set by DMSO-only wells. activation, % at 76.9 µM. AID 1346428, 2018;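 active = activation of at least 60% and not above a set upper limit, about 1 call in 100 departs from these limits; inconclusive = activation of 40% to 60%, or above that upper limit; inactive = activation under 40%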; also: 0% is about no effect
Target sequence (O75388 whole entry, looked up): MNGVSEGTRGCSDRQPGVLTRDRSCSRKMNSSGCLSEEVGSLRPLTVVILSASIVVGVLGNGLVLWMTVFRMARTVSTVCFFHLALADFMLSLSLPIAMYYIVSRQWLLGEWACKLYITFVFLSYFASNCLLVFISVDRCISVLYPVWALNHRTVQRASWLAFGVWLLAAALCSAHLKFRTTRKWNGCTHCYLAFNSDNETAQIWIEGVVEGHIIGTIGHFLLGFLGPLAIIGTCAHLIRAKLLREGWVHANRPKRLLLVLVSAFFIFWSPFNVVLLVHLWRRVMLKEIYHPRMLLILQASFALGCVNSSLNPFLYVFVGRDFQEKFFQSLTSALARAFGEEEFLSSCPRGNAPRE
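GPR32 activation in stably transfected CHO-K1 cells, detected as beta-arrestin recruitment by enzyme-fragment complementation. Compound exposure: 90 min, 37 °C.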
HTT-AS act – Primary qHTS for Identification of Small Molecule Activators of Huntingtin-Antisense Promoter Activity. HEK293 HTT-AS promoter firefly luciferase reporter, 24 h; response scale: percent change from vehicle, -100% = no light. Potency, µM (top dose mostly 57.5 µM), without a hit: at the top dose activity change, positive = activation, most hits filed as activators. 48,000 tested, 0.24% active; also: potency is read from the fitted curve at half-maximal effect; nearly all actives have a fitted effect of over 55% in size
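Firefly luciferase readout (Dual-Glo, 10 min RT) after 24 h, 37 °C compound exposure (final up to 57.5 uM) of HEK293 reporter cells cultured 24 h beforehand; PTC124 at 50 uM final as control inhibitor; activity scaled vehicle 0%, zero RLU -100%.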
HTT prom inh – Primary qHTS for Identification of Small Molecule Inhibitors of Huntingtin Promoter Activity. 48,000 tested, 0.93% active. AID 1508623, 2021. HEK293 HTT promoter firefly luciferase reporter, 24 h. Potency, µM (top dose mostly 57.5 µM), inactives show top-dose activity change, negative = inhibition, usual class: inhibitors; also: potency is read from the fitted curve at half-maximal effect; nearly all actives have a fitted effect of over 50% in size
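HEK293 cells carrying firefly luciferase reporters were seeded at 2,500 per well in Opti-MEM and cultured for 24 h. They were then treated with compounds at up to 57.5 uM final for 24 h at 37 degrees C before Dual-Glo luminescence readout.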
B2AR arrestin ag – qHTS assay of beta-arrestin-biased ligands of beta2-adrenergic receptor: NCGC Sytravon Library Screen | 44,000 tested, under 10 active | Beta-2 adrenergic receptor (Homo sapiens), P07550 | Potency, µM (doses to about 46.1 µM), usual class: activators | HTLA Tango cells, beta-arrestin recruitment, luciferase luminescence, 18 h;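 also: potency is read from the fitted curve at half-maximal effect; 0% = DMSO and full agonism = EC100 isoproterenol or metaproterenol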
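Tango cells expressing recombinant beta2-AR and beta-arrestin were treated with compounds (up to 46 microM titration) in DMEM with 1% FBS for 18 hr at 37 degrees C. Beta-arrestin recruitment drove tTA-dependent luciferase, read by luminescence; curves were fitted and classed.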
GALK inh – qHTS Assay for Inhibitors of Human Galactokinase (GALK): NCGC Sytravon Library Screen; recombinant GALK, Kinase-Glo ATP luminescence, 1 h; P51570; Potency, µM (top dose mostly 57.5 µM), for the others: at the top dose activity, negative = inhibition, hits mostly inhibitors; 44,000 tested, under 10 active;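 also: plate controls were full GALK reaction for no effect and reaction lacking GALK for full effect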
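Human GALK (5 nM) was incubated with 35 uM ATP and 100 uM galactose in 20 mM HEPES pH 8.0 with MgCl2, NaCl, DTT and BSA for 1 h at room temperature. Remaining ATP was measured by Kinase-Glo Plus luminescence.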
* = called active by the depositor; i = inactive; ? = inconclusive; · = no result given; ! = not active in a repeat. Unless noted, calls follow the shape of the dose curve; as a rule, active = well fitted curve in the direction sought with a large enough effect; inconclusive = small, poorly fitted or top-dose-only effect, or another doubt; inactive = no such curve, though single readings can be large; an effect the other way counts as inactive or inconclusive.

SMILES	TSG101-PTAP inh	DRV1 agonist	HTT-AS act	HTT prom inh	B2AR arrestin ag	GALK inh
CCOc1ccc(CCNC(=O)CCCc2cc(-c3ccc(OCC)cc3)on2)cc1	i	17	-78%	0.32µM*	i	-2%
COc1ccc2c3n(c(=NC(=O)c4cccnc4)nc2c1OC)CCN3	·	·	-29%	?	·	·
COc1ccc(-c2ccc3ncc4c(c3c2)n(-c2ccc(N3CCNCC3)c(C(F)(F)F)c2)c(=O)n4C)cn1	·	·	-93%	?	·	·
CC(=O)c1ccc(NC(=O)CC2Nc3cc(C)c(C)cc3NC2=O)cc1 (stereo not given)	i	-15	-53%	?	i	5%
CSc1ccc(Cn2nnc(C(=O)Nc3ccc(C)cc3Cl)c2N)cc1	i	99*	-27%	4%	i	1%
CCOC(=O)c1nc(NCc2ccc(Cl)cc2)c2c(C)noc2n1	i	65*	-19%	0%	i	-1%
O=C(O)c1cn(C2CC2)c2cc(Cl)c(F)cc2c1=O	·	-5	-6%	12%	·	·
CCOc1ccc(Nc2nc(-c3c(C)nc4ccccn34)cs2)cc1	·	·	-37%	-27%	·	·
NC1[C@H]2CN(c3nc4c(cc3F)c(=O)c(C(=O)O)cn4-c3ccc(F)cc3F)C[C@@H]12 (stereo not given in full)	·	29	32µM*	69%	·	·
CCOc1ccc(-c2nc(CSCC(=O)N3CCN(c4ccc(F)cc4)CC3)c(C)o2)cc1	i	-14	-6%	-17%	i	0%
COc1cc(N2CCC(N3CCN(C)CC3)CC2)ccc1Nc1ncc(Cl)c(Nc2ccccc2S(=O)(=O)C(C)C)n1	·	·	-44%	?	·	·
NCc1c[nH]c(=S)n1[C@H]1CCc2c(F)cc(F)cc2C1	·	·	-22%	-9%	·	·
C1Cc2[nH]nc(-c3nn[nH]n3)c2C1	·	·	-15%	1%	·	·
Cc1nn(C(C)C(=O)N2CCN(c3ccc(Cl)cc3)CC2)c(=O)c2cc3occc3n12 (stereo not given)	i	8	-56%	25µM*	i	-11%
O=C(CCn1cnc2onc(-c3ccc(F)cc3)c2c1=O)Nc1cccc(C(F)(F)F)c1	i	?	-59%	?	i	2%
Cc1ccc(NC(=O)CN2CCSc3ccc(S(=O)(=O)N4CCCC4)cc32)cc1	i	-13	-36%	?	i	5%
CCCCc1ccc(NC(=O)COc2cccc3c(=O)n(C)ccc23)cc1	i	60*	-42%	?	i	-11%
Cc1cc(C)c(Cn2c(CCNC(=O)c3ccco3)nc3ccccc32)c(C)c1	i	68*	·	·	i	-9%
CCOc1ccc(C2Nc3ccccc3-c3nnc(SCc4ccccc4)nc3O2)cc1OC (stereo not given)	i	9	17%	-9%	i	-2%
O=C(O)c1cccnc1Nc1cccc(C(F)(F)F)c1	·	100*!	-15%	-5%	·	·
COc1ccc(-c2noc(CSc3nc(N)cc(=O)[nH]3)n2)cc1	i	98*	-91%	22µM*	i	-2%
